RE007 growth inh: less growth of the S. pombe RE007 Vpr strain | S. pombe RE007 Vpr strain, BacTiter-Glo ATP luminescence, 24 h | Potency, µM (doses to about 92.2 µM), inactives show at the highest dose activity change, negative = less growth, actives largely listed as inhibitors | hit rate 0.21% among 360,000; active = well fitted falling curve with a large enough effect; inconclusive = small, poorly fitted or top-dose-only effect; inactive = no such curve, though single readings can be large or run the other way; also: nearly all actives have a fitted effect of over 50% in size
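Fission yeast RE007 carrying one integrated HIV-1 vpr copy, seeded at OD 0.01 in PMG+AL medium with 23 nL pinned compound. Grown 24 h at 30 degrees; viability read by BacTiter-Glo luminescence after 5 min.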
Tb PYK inh: inhibitors of Trypanosoma brucei pyruvate kinase | hit rate 0.12% among 410,000 | Potency, µM (doses to about 76.8 µM), inactives show at the top dose activity, negative = inhibition, actives largely listed as inhibitors | TbPYK enzyme, Kinase-Glo Plus ATP luminescence, 45 min; also: nearly all actives have a fitted effect of over 50% in size
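Luminescence from Kinase-Glo Plus, added after a 45-minute room-temperature reaction, served as the end-point read-out. The enzyme and substrate were preincubated with compound before ADP (130 uM final) initiated turnover. Concentration-effect curves came from normalized qHTS data.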
LmPK inhibitor: blocks Leishmania mexicana pyruvate kinase activity | Q27686 | purified LmPK, Kinase-Glo ATP luminescence, 1 h | Potency, µM (series often up to 57.5 µM), for inactives: at the top dose activity change, negative = inhibition, most hits filed as inhibitors | hit rate 0.37% among 290,000 | AID 1721
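qHTS format; LmPK 0.1 nM; substrates PEP 0.5 mM and ADP 0.1 mM. One-hour room-temperature incubation, then coupled luciferase luminescence; 0.5 nM enzyme wells mark activation.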
Sm TGR inh: blocks Schistosoma mansoni thioredoxin glutathione reductase. purified TGR, DTNB reduction, TNB absorbance 405 nm. Potency, µM (top dose mostly 114 µM), without a hit: at the highest dose activity change, negative = inhibition, usual class: inhibitors. hit rate 3% among 360,000; also: nearly all actives have a fitted effect of over 60% in size
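First, TGR (20 nM dispensed) and NADPH were mixed with compound. Second, a 15 min room-temperature incubation followed. Third, further NADPH and then DTNB were added to start the reaction. Finally, TNB absorbance was monitored kinetically.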
FBPA Giardia inh: inhibitors of Giardia lamblia fructose-1,6-bisphosphate aldolase. A8B2U2. purified Giardia FBPA. Potency, µM (top dose mostly 59.6 µM), without a hit: at the top dose activity, negative = inhibition, usual class: inhibitors. hit rate 0.71% among 290,000. AID 2451; also: nearly all actives have a fitted effect of over 55% in size
Target sequence (A8B2U2 whole entry, looked up): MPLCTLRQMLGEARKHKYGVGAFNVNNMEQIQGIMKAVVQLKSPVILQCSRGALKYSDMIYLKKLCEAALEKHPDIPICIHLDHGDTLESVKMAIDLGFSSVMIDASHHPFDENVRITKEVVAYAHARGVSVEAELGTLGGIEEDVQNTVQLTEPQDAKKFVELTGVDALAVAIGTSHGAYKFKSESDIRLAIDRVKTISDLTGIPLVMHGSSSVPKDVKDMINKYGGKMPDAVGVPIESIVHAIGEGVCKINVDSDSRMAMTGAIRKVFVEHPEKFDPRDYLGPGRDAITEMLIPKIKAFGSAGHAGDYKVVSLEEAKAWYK
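40 nM FBPA preincubated 10 min at RT with compound (up to 57.5 uM final), then substrate plus GAPDH/TPI/NAD/arsenate coupling and diaphorase/resazurin added. Fluorescence read after 20 min at RT, 525/598 nm.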
* = called active by the depositor; ? = inconclusive; · = no result given; [ ] = remark or other dose. This is a sample that favours compounds with a hit; in the whole collection about 3.3% have one here. Unless noted, calls follow the shape of the dose curve; as a rule, active = well fitted curve in the direction sought with a large enough effect; inconclusive = small, poorly fitted or top-dose-only effect, or another doubt; inactive = no such curve, though single readings can be large; an effect the other way counts as inactive or inconclusive. % is scaled to controls: 0 for no effect and ±100 for the full control effect; potency is read from the fitted curve at half-maximal effect.

SMILES	RE007 growth inh	Tb PYK inh	LmPK inhibitor	Sm TGR inh	FBPA Giardia inh
CCC(=O)OCCNc1cc(Sc2nccn2C)c2nonc2c1[N+](=O)[O-]	4%	32%	2%	0.71µM*	-6%
O=C(CCc1ccccc1)NNC(=O)CCc1ccccc1	3%	3%	0%	-22%	12%
C/C(=C\c1ccccc1)C1Nc2cccc3cccc(c23)N1	·	·	·	13µM*	·
COc1nc(/C(N)=N/O)nc(N2CCCCC2)n1	51%	-5%	0%	5%	?
Cc1c(CCO)sc[n+]1CC(=O)OCCC12CC3CC(CC(C3)C1)C2	-16%	2%	-3%	5%	2%
Cc1ccc2sc(N(Cc3cccnc3)C(=O)CCS(=O)(=O)c3ccccc3)nc2c1C	·	0%[15.4 µM]	·	35µM*	·
Nc1ccccc1S(=O)(=O)Nc1cccc2cccnc12	·	·	·	·	14µM*
C[C@H](CO)N1C[C@H](C)[C@H](CN(C)S(=O)(=O)c2ccccc2)Oc2c(NS(C)(=O)=O)cccc2C1=O	2%	8%	·	·	·
CCCn1nc(NC(=O)c2ccco2)c2cc3ccccc3nc21	-5%	2%	0%	45µM*	-7%
CC1(C(=O)O)COC(c2ccc([N+](=O)[O-])cc2)OC1 (stereo unspecified)	20%	-2%	6%	4%	4%
CN1CCN(C(=O)C2=C[C@H](c3ccc(C(F)(F)F)cc3)C[C@H](OCCCCO)O2)CC1	9%	-4%	·	·	·
CN(Cc1ccccc1)C(=O)c1nc[nH]c1C(=O)N1CCc2ccccc2C1	11%	-1%	·	35µM*	·
COc1cccc(NC(=O)NC2(C(F)(F)F)Oc3ccccc3O2)c1	-5%	-4%	1%	40µM*	-2%
CCN(C(=O)COC(=O)C(O)(c1ccccc1)c1ccccc1)c1c(N)n(Cc2ccccc2)c(=O)[nH]c1=O	3%	-2%	·	-15%	·
Cc1scc(-c2n[nH]c(=S)n2C(C)c2ccccc2)c1C (stereo unspecified)	·	2.2µM*	13µM*	3%	0%
Cc1nn(CCc2n[nH]c(=S)n2C)c(C)c1Br	13%	?	-20%	-2%	-23%
Cc1ccc(-n2nnnc2SCC(=O)N2CCNC2=O)cc1C	4%	3%	·	-11%	·
CCSc1ncc(Cl)c(C(=O)Nc2ccccc2OC)n1	9%	3%	-3%	32%	-1%
O=C(NC(=S)Nc1cccc(NC(=O)c2ccccc2)c1)c1cccc([N+](=O)[O-])c1	21%	-5%	0%	-7%	1%
CC(=O)CCc1oc2ccc(NC(C)=O)cc2c1-c1ccc(C)o1	4%	-14%	-14%	20µM*	-7%
S=c1[nH]nc(CCc2ccccc2)n1-c1ccccc1	-11%	?	3.5µM*	3%	7%
COC(=O)c1sc2nc(-c3ccco3)ccc2c1N	-16%	?	-22%	2.8µM*	-11%
CCn1cc(-c2n[nH]c(=S)n2-c2ccc(C)cc2Br)c(=O)c2ccc(C)nc21	-18%	?	7.9µM*	6%	4%
CCCS(=O)(=O)N1CCCC(C(=O)NCCCN2CCCC2=O)C1 (stereo unspecified)	5%	3%	-3%	7%	5%
CCCCNC(=O)C1CCCN(S(=O)(=O)CCC)C1 (stereo unspecified)	·	-3%	·	16%	·
SMILES	RE007 growth inh	Tb PYK inh	LmPK inhibitor	Sm TGR inh	FBPA Giardia inh
O=c1[nH]nc(-c2cc(-c3ccccc3)nc3ccccc23)o1	-26%	4%	·	·	·
Nc1cccc2nsnc12	3%	0%	-6%	35µM*	?
Cc1cc2cc(C(c3nnnn3Cc3ccco3)N3CCCCC3)c(=O)[nH]c2cc1C (stereo unspecified)	3%	-11%	8%	40µM*	-14%
NCCCn1c(C(=O)c2cc(Cl)c(N)c(Cl)c2)c2ccc([N+](=O)[O-])cc2[n+]1[O-]	-15%	0%	·	40µM*	·
CCC(C(=O)NCc1ccco1)N(C(=O)CNS(=O)(=O)c1ccccc1)C1CCCCC1 (stereo unspecified)	6%	0%	-1%	45µM*	1%
COc1cc(-c2nc(-c3ccc4c(c3)-c3ccccc3S4(=O)=O)c(-c3ccccc3)[nH]2)cc(OC)c1OC	8%	-7%	5%	56µM*	-6%
Cc1ccc(C(=O)Nc2ccc(C(=O)OCc3cc(=O)n4nc(C5CC5)sc4n3)cc2)cc1	·	8%	·	6%	·
CCOc1ccc(NC(=O)c2nn(C)c3c2COc2ccccc2-3)cc1	·	1%	·	7.9µM*	·
CNC(=O)Oc1cccc(-c2cn3cc(OC(=O)NC)ccc3n2)c1	?	-8%	-21%	-19%	?
C(=Cc1cccnc1)c1ccncc1	3%	7%	·	·	·
CCN(CC)C(=O)CSc1nc2ncc(Cl)cc2[nH]1	-23%	7%	2%	13%	?
Cc1ccc(Cl)cc1NC(=O)CSc1nc2c(c(=O)[nH]1)CN(Cc1ccccc1)CC2	·	6%	·	2%	·
COc1ccc(CNC(=O)C(=O)NCC(c2ccco2)S(=O)(=O)c2ccc(Cl)cc2)cc1 (stereo unspecified)	·	5%	·	11µM*	·
CC1CCN(C(=S)NC(=O)c2cccc([N+](=O)[O-])c2)CC1	-4%	-25%	-5%	21%	·
O=C(CSc1nnc2ccc(-c3ccco3)nn12)Nc1ccccc1F	-8%	0%	·	11µM*	·
O=Cc1ccc(O)cc1O	5%	-7%	-11%	-20%	4%
COc1ccc(CNCC(O)(c2ccccc2)c2ccc(Cl)cc2)cc1 (stereo unspecified)	-14%	-4%	4%	2%	1%
Cc1ccccc1NC(=O)Nc1ccccc1C(N)=O	-12%	-2%	3%	12%	-2%
N/C(=N\OC(=O)c1ccc(=O)n(Cc2ccccc2)c1)c1ccccn1	-11%	1%	-4%	·	1%
O=C(Nc1cccc(S(=O)(=O)NC2=NCCCCC2)c1)c1cc(-c2ccncc2)nc2ccccc12	0%	-6%	1%	4%	0%
OCCCc1cn(CC2CCCCC2)nn1	-9%	1%	-12%	-5%	-1%
N#CC1=C2SCN(Cc3ccco3)CN2C(=O)CC1c1ccccc1F (stereo unspecified)	-21%	?	-8%	?	?
CCOc1ccc(N2C(=O)CC(Sc3ncccn3)C2=O)cc1 (stereo unspecified)	-19%	1%	3%	?	13%
Cc1cccc2cc(C(c3nnnn3Cc3ccc4c(c3)OCO4)N3CCCC3)c(=O)[nH]c12 (stereo unspecified)	-21%	-12%	7%	11µM*	?
COc1cc(-c2nc3ccccn3c2/N=C/c2cc(OC)c(O)cc2Cl)ccc1O	?	-9%	6%	25µM*	?
Cn1c(SCC(=O)Nc2cc(Cl)cc(Cl)c2)nnc1-c1ccc2nonc2c1	3%	2%	8%	18µM*	-12%
